Assay [1] deals with Hek293T. The assay can be described thus: Primary qHTS to identify gynecologic anti-cancer compounds using libraries of approved drugs and bioactive compounds (AID 1345084). Also: % is scaled to controls: 0 for no effect and ±100 for the full control effect; nearly all actives have a fitted effect of over 55% in size. Conditions: Gynecologic cancer cell panel viability, ATPlite luminescence, 48 h, control line for the selectivity index; series mostly up to 57.5 µM. Put shortly:
(§1)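 Cytotoxicity screen measuring ATP content by luciferase luminescence. Each compound is applied at five concentrations for 48 h at 37 C with 5% CO2.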
(In general: In qHTS, concentration-response curves come from the screen itself.)

Assay [2] deals with JEG-3. Described as above. As to conditions: Gynecologic cancer cell panel viability, ATPlite luminescence, 48 h; series mostly up to 57.5 µM. Put shortly: as §1
On the technique in general: In ATP-based viability assays light output follows the ATP content of the culture.

For assay [3], the system named is OV90. The assay is described as above. Conditions: Gynecologic cancer cell panel viability, ATPlite luminescence, 48 h; series mostly up to 57.5 µM. Put shortly: as §1
Assay [4] has as its system PA-1. The assay is described as above. As to conditions: Gynecologic cancer cell panel viability, ATPlite luminescence, 48 h; series mostly up to 57.5 µM. Put shortly:
as §1

Assay [5] has as its system SKOV3. The description is as above. Conditions: Gynecologic cancer cell panel viability, ATPlite luminescence, 48 h; series mostly up to 57.5 µM. Put shortly:
as §1

Assay [6] relates to Tov-21-G. The assay is described as above. As to conditions: Gynecologic cancer cell panel viability, ATPlite luminescence, 48 h; series mostly up to 57.5 µM. Put shortly: as §1
Assay [7] deals with Tov112D. The assay is described as above. As to conditions: Gynecologic cancer cell panel viability, ATPlite luminescence, 48 h; series mostly up to 57.5 µM. Put shortly: as §1
The nature of assay [8]: Drug repurposing screens with cells derived from glioblastoma tumor samples (AID 1345199). Also: nearly all actives have a fitted effect of over 40% in size. Also: potency is read from the fitted curve at half-maximal effect. As to activity, negative = cell killing: % is scaled to controls: 0 for no effect and ±100 for the full control effect. Conditions: GBM patient neurospheres viability, ATP luminescence, 48 h. Put shortly: (§2)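 Four patient lines of CD133+ GBM neurospheres were screened at several concentrations; hits were retested in those lines plus three slower-growing GBM lines, using 48-hour treatment and ATP-based viability.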

Assay [9] relates to astro. The assay is described as above. As to conditions: viability, ATP luminescence, 48 h; series mostly up to 45.9 µM. Put shortly: as §2
Assay [10] addresses Nuclear receptor subfamily 1 group I member 2 (Rattus norvegicus) (UniProt Q9R1A7). The assay can be described thus: qHTS assay for small molecule activators of the rat pregnane X receptor (rPXR) signaling pathway (AID 651751; call rule not given here; also: 0% is about no effect). Conditions: rPXR reporter cells, luciferase (One-Glo), 24 h.
Assay [11] is described as follows: qHTS assay for small molecule activators of the human pregnane X receptor (PXR) signaling pathway (AID 720659; call rule not given here; also: 0% is about no effect).
[12] abbreviates: at 20 µM (top of the series), tumour line C.
Setting [13] is: at 21.2 µM (top of the series), tumour line B.
Where [14] appears, read: at 21.2 µM (top of the series), tumour line D.
The mark [15] stands for this setting: at 45.9 µM (top of the series), tumour line B.
The mark [16] stands for this setting: at 45.9 µM (top of the series), tumour line D.
Setting [17] is: at 46.1 µM (top of the series), tumour line C.
[18] abbreviates: at 21.3 µM (top of the series), tumour line A.

The structures appear in SMILES notation. Where “and” joins values, the source holds several entries; their conditions need not be identical. Equal entries are not always repeated. A number with no mark means an inactive call. Records with an inconclusive call do not appear. Calls of active or inactive are those of the source. Unless noted, calls follow the shape of the dose curve; as a rule, active = well fitted curve in the direction sought with a large enough effect; inconclusive = small, poorly fitted or top-dose-only effect, or another doubt; inactive = no such curve, though single readings can be large; an effect the other way counts as inactive or inconclusive.

Sequence of Nuclear receptor subfamily 1 group I member 2 (Rattus norvegicus) (Q9R1A7 whole entry, looked up): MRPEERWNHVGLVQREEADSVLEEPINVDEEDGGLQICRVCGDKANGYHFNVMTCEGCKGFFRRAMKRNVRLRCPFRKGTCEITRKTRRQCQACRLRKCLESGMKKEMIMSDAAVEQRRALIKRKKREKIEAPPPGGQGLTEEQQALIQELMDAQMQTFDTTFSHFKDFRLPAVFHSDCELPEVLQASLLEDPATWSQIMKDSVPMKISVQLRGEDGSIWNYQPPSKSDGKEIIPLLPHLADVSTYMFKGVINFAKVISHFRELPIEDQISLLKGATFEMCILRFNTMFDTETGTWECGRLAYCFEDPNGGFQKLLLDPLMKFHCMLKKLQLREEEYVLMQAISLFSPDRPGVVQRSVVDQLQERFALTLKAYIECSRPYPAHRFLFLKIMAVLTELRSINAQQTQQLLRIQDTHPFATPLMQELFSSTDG

In the case of `C[N+]12CCC(CC1)C(OC(=O)C(O)(c1ccccc1)c1ccccc1)C2` (stereo not given), the Potency result in assay [1], in assay [2], in assay [3], in assay [4], in assay [5] and in [6] was “inactive” throughout. Moreover, the Potency result in assay [7] and in assay [9] was “inactive” in each case. The activity, negative = cell killing is -3.46% in assay [8] (setting [12]), -10.6% in [8] (setting [13]) and -5.49% in assay [8] (setting [14]).

As for `Cc1ccccc1OCC(O)CO` (stereo not given), the Potency result in assay [1], in [2], in [3], in assay [4], in assay [5] and in assay [6] was “inactive” in each case. Also, the Potency entry in [7] and in assay [9] was “inactive” in each case. For the same compound, the activity, negative = cell killing in assay [8] (setting [15]) is -8.02%; in assay [8] (setting [16]) it was -9.22%; in [8] (setting [17]), -19.6%.

`CCCCC(CC)COC(=O)c1ccc(N(C)C)cc1` (stereo not given): the Potency result in [1], in assay [2], in assay [3], in [4], in [5] and in assay [6] was “inactive” each time. The Potency entry in assay [7] and in assay [9] was “inactive” throughout. For the same compound, the activity, negative = cell killing is -7.11% in assay [8] (setting [15]), -11.8% in assay [8] (setting [16]) and -2.69% in assay [8] (setting [17]). Moreover, the max response in [10] is 5.66% and 6.49%.

With `CCCCCCCCCCCCCCCCO`, the Potency entry in [1], in [2], in assay [3], in [4], in assay [5] and in assay [6] was “inactive” throughout. For the same compound, the Potency result in assay [7] was “inactive”. Moreover, the results for the activity, negative = cell killing in assay [8] (setting [15]), in assay [8] (setting [16]) and in [8] (setting [17]) were -2.36%, 5.55% and 3.59%, respectively. Moreover, the max response in assay [10] is 0.781%. Also, the compound was called inactive in assay [11].

As to `O=C(Nc1ccc([N+](=O)[O-])cc1)Nc1ccc([N+](=O)[O-])cc1`, the Potency result in assay [1], in assay [2], in assay [3], in assay [4], in assay [5] and in assay [6] was “inactive” each time. Moreover, the Potency entry in assay [7] and in [9] was “inactive” in each case. Also, the activity, negative = cell killing in [8] (setting [16]) is -14.3%; in assay [8] (setting [17]), -15.7%.

Regarding `CCNC(=O)/C=C/c1cccc(Br)c1`, the Potency entry in assay [1], in assay [2], in assay [3], in [4], in assay [5] and in assay [6] was “inactive” in each case. The activity, negative = cell killing in [8] (setting [15]) is -10.7%; in assay [8] (setting [16]), -16%; in assay [8] (setting [17]) it was -17.6%.

As for `O=C(CCN1CCN2CCCC2C1)N1c2ccccc2Sc2ccc(Cl)cc21` (stereo not given), the Potency entry in assay [1], in assay [2], in [3], in assay [4], in assay [5] and in assay [6] was “inactive” in each case. Moreover, the Potency entry in assay [7] and in assay [9] was “inactive” throughout.

For `N#C/C(=C1\SCC(c2ccccc2Cl)S1)n1ccnc1` (stereo not given), the Potency result in assay [1], in assay [2], in assay [3], in [4], in assay [6] and in assay [7] was “inactive” in each case. The Potency entry in assay [9] is “inactive”. The results for the activity, negative = cell killing in assay [8] (setting [15]), in assay [8] (setting [16]) and in assay [8] (setting [17]) were -11.6%, -27.3% and 0.133%, respectively. The Potency in [8] (tumour line A) was 10 µM (active).

With `O=C(c1ccc(F)cc1)C1CCN(CCn2c(=S)[nH]c3ccccc3c2=O)CC1`, the Potency entry in assay [1], in assay [2], in assay [3], in [5], in assay [6] and in [7] was “inactive” in each case. In addition, the activity, negative = cell killing in assay [8] (setting [15]) was -29.1%. Moreover, the Potency in [8] (tumour line A) is 12.6 µM (active); in [8] (tumour line C), 20.6 µM (active).

Regarding `Oc1ccc(Cl)cc1Cc1cc(Cl)ccc1O`, the Potency result in assay [1], in [2], in assay [3], in assay [4], in [6] and in assay [7] was “inactive” throughout. The max response in assay [10] is -15% and -0.451%. Further, the compound was classed as inactive in [11].

Regarding `NC(=O)n1c(O)c(C(=O)c2cccs2)c2cc(Cl)ccc21`, the Potency entry in assay [1], in assay [2], in assay [3], in assay [5], in [6] and in [7] was “inactive” throughout. The activity, negative = cell killing was -6.38% in [8] (setting [15]) and -26.9% in [8] (setting [16]). The Potency in [8] (tumour line A) is 22.4 µM (active); in [8] (tumour line C) it was 18.4 µM (active).

Regarding `CCc1oc2ccccc2c1C(=O)c1cc(I)c(O)c(I)c1`, the Potency result in assay [1], in [2], in assay [3], in assay [4], in assay [6] and in assay [7] was “inactive” each time. Besides, in assay [8] (setting [17]), the activity, negative = cell killing was -3.24%.

With `O=C1C(CCS(=O)c2ccccc2)C(=O)N(c2ccccc2)N1c1ccccc1` (stereo not given), the Potency result in assay [1], in [2], in assay [3], in assay [4], in [6] and in assay [7] was “inactive” throughout. In addition, in [9], the Potency entry is “inactive”. Besides, the activity, negative = cell killing was 4.04% in [8] (setting [12]), 2.69% in assay [8] (setting [13]), 2.83% in assay [8] (setting [14]) and -0.0177% in [8] (setting [18]).

Consider `COc1ccc(C(Cl)=C(c2ccc(OC)cc2)c2ccc(OC)cc2)cc1`, for which the Potency entry in [1], in [2], in assay [3], in assay [4], in [6] and in assay [7] was “inactive” throughout. Further, the Potency result in assay [9] was “inactive”. The activity, negative = cell killing in assay [8] (setting [15]) was -6.95%; in assay [8] (setting [17]) it was 2.89%. Besides, the Potency in assay [8] (tumour line A) was 11.2 µM (active).

On to `CC(C)(C)NC[C@H](O)COc1nsnc1N1CCOCC1`, for which the Potency entry in assay [1], in assay [2], in assay [3], in assay [4], in assay [6] and in assay [7] was “inactive” in each case. Also, the Potency result in assay [9] is “inactive”. Also, the values for the activity, negative = cell killing in assay [8] (setting [15]), in assay [8] (setting [16]) and in [8] (setting [17]) were -9.83%, -20.5% and -12.6%, respectively.

As for `O=[N+]([O-])c1cccc(S(=O)(=O)NCCNS(=O)(=O)c2cccc([N+](=O)[O-])c2)c1`, the Potency entry in assay [1], in assay [2], in assay [3], in [4], in assay [6] and in assay [7] was “inactive” each time. The activity, negative = cell killing in assay [8] (setting [15]) was -14.3%; in [8] (setting [16]), -9.35%; in assay [8] (setting [17]) it was -36.6%.

For `CCOC(=O)[C@@](C)(N)Cc1ccc(O)c(O)c1`, the Potency result in [1], in [2], in assay [3], in [4], in assay [6] and in assay [7] was “inactive” throughout. Besides, in assay [9], the Potency result is “inactive”. Further, the activity, negative = cell killing in [8] (setting [12]) is -6.91%; in assay [8] (setting [13]) it was -8.87%; in assay [8] (setting [14]) it was -6.68%; in [8] (setting [18]), -12.3%.

As for `CCCCNC(=O)NS(=O)(=O)c1ccc(N)cc1`, the Potency result in [1], in assay [2], in [3], in [4], in assay [6] and in assay [7] was “inactive” each time. The Potency result in assay [9] is “inactive”. For the same compound, the activity, negative = cell killing in [8] (setting [15]) was -8.59%; in [8] (setting [16]), 11%; in [8] (at 46 µM (top of the series), tumour line A) it was -6.54%; in assay [8] (setting [17]), -25.7%.

Consider `CC(=O)O[C@]1(C(C)=O)CC[C@H]2[C@@H]3C=C(C)C4=CC(=O)CC[C@]4(C)[C@H]3CC[C@@]21C`, for which the Potency entry in assay [1], in [2], in [3], in assay [4], in assay [6] and in assay [7] was “inactive” in each case. Also, the Potency result in assay [9] is “inactive”. Further, the figures for the activity, negative = cell killing in assay [8] (setting [12]), in [8] (setting [13]) and in assay [8] (setting [14]) were -0.988%, -20.3% and 13.6%, respectively.
